Results taken from PubChem BioAssay AID504895 (National Center for Advancing Translational Sciences (NCATS), 2011).
Records with an inconclusive call do not appear. The call rests on the fitted dose curve; in most records, active means well fitted curve in the direction sought with a large enough effect; inconclusive means small, poorly fitted or top-dose-only effect, or another doubt; inactive means no such curve, though single readings can be large or run the other way.

Each compound was assayed against Protein phosphatase EYA2 (Homo sapiens) (UniProt O00167) (assay: Inhibitors of Eya2ED: Hit Confirmation in Primary Screen). Details: Recombinant Eya2ED, OMFP fluorescence phosphatase assay; series mostly up to 76.9 µM; activity change, negative = inhibition: at the top concentration.
Sequence of Protein phosphatase EYA2 (Homo sapiens) (O00167 whole entry, looked up): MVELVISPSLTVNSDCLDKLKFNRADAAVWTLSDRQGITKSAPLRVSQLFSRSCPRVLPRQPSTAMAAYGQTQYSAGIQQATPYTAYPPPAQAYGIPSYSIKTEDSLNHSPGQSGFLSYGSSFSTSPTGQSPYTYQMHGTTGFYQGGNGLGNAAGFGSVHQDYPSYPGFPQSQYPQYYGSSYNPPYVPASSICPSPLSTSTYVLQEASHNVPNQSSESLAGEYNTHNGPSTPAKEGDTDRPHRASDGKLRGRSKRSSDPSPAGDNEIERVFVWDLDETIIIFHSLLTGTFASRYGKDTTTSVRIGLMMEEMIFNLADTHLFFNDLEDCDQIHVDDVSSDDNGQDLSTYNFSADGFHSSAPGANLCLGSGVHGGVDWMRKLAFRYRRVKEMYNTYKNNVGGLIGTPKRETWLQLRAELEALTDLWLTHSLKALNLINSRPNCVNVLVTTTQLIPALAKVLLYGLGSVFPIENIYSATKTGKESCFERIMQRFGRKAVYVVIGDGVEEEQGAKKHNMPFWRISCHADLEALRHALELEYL
Procedure, shortened: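 Hits were retested as 12-point titrations. Compound sat 10 min at ambient with Eya2 (0.2 uM in dispense) in HEPES pH 7.5 buffer with NaCl, MgCl2, BSA and DTT, then OMFP substrate (50 uM in dispense) was added. Dephosphorylation was read by fluorescence at 485/525 nm after a further 10 min.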

Activity change, negative = inhibition, inactive:
Oc1oc(C=Nc2ccc(F)cc2F)c2ccccc12 -7.45%
Cc1c(NS(=O)(=O)c2ccc(N)cc2)c(=O)n(-c2ccccc2)n1C -15.5%
Cc1c(NC(=O)C(C)OC(=O)CCC2CCCC2)c(=O)n(-c2ccccc2)n1C (stereo unspecified) 13.1%
N#Cc1ccccc1NC(=O)CSC1=Nc2ccccc2C2CC=NN12 (stereo unspecified) -26.1%
CC(C)(C)C(=O)Nc1nc(=S)ss1 -11.3%
O=C(CN1C(=O)c2ccccc2S1(=O)=O)Nc1cccc(S(=O)(=O)N2CCOCC2)c1 -7.98%
O=C(O)/C=C/C(=O)Nc1ccc2nccnc2c1 -13.7%
CC(NC(=O)COC(=O)C1CC1C)c1cccc(Cl)c1 (stereo unspecified) -16%
CCOc1ccccc1N(CC(=O)Nc1cc(OC)ccc1OC)S(C)(=O)=O 11.2%
CC(NC(=S)NNS(=O)(=O)c1ccc(C(C)(C)C)cc1)c1ccccc1 (stereo unspecified) -17.1%
O=C(N/N=C/c1ccc(Sc2ccccn2)o1)c1cc2ccccc2cc1O -21.1%
COc1ccc(NC(=O)CNc2cc(S(=O)(=O)N3CCOCC3)ccc2N2CCOCC2)c(OC)c1 -11.5%
O=C(NC1CCCCC1)c1cc2nc3c(c(C(F)(F)F)n2n1)CCCC3 -7.99%
O=C(NCCC1CCCCN1S(=O)(=O)c1ccccc1)C(=O)NCc1ccccn1 (stereo unspecified) -0.504%
O=C(Cn1cccc(C(F)(F)F)c1=O)c1ccc(Cl)cc1 -15.3%
Nc1ccccc1-c1nc2ccccc2[nH]1 6.87%
CC1(c2ccccc2Cl)NC(=O)N(CC(=O)N2CCc3ccccc3C2)C1=O (stereo unspecified) -2.47%
CCC(C)N(C(=O)c1csnn1)C(C(=O)NC1CCCC1)c1ccccc1F (stereo unspecified) -5.36%
O=C(CCCN=C1NS(=O)(=O)c2ccccc21)OCc1ccc(F)cc1 -0.078%
CC(=O)c1c(C)[nH]c(C(=O)COC(=O)COc2ccccc2)c1C 16%
CC(C)CN1C(=O)c2ccc(NC(=O)c3ccccc3F)cc2C1=O -10.4%
O=C(COC(=O)c1cccnc1Cl)Nc1cc(S(=O)(=O)N2CCCCCC2)ccc1Cl -28.3%
O=C(O)C1CC(=O)N(c2ccc(Br)cc2)C1 (stereo unspecified) 10.9%
COC(=O)/C=C1\NCCNC1=O -20.2%
CC[C@]12c3[nH]c4ccccc4c3CCN1C(=O)C(CC(=O)NCCc1ccccn1)C[C@@H]2C(=O)N1CCN(C(=O)c2ccco2)CC1 (stereo partly specified) -3.62%
COc1ccc(/C=C(\C#N)C(=O)OCC(=O)N2CC(C)OC(C)C2)cc1 (stereo unspecified) -19.7%
CSCC[C@H](NC(=O)[C@@H]1Cc2ccccc2CN1)C(=O)Nc1ccc2c(c1)OCCO2 0.798%
CN1CC[n+]2cnc3ccccc3c21 -18.8%
Cc1cccc(-n2c(-c3csc(C(C)C)c3)n[nH]c2=S)c1 -18.6%
CCN(C(=O)COC(=O)c1cc(OC)c(OC)cc1[N+](=O)[O-])C1CCS(=O)(=O)C1 (stereo unspecified) 8.87%
COc1ccc(-c2noc(CCC(=O)NC3CCCCC3)n2)cc1OC -5.13%
